Sampled rows, rich in hits. Any-hit rate of the full collection: about 1.4%.
p53 reactivation: mutant p53 re-activation in reporter cells; AID 504706; H1299 p53-A138V BP100-luciferase reporter, luminescence, 24 h; Potency, µM (top dose mostly 92.2 µM), without a hit: top-dose activity change, positive = activation, hits mostly activators; hit rate 0.063% among 320,000; also: potency is read from the fitted curve at half-maximal effect; % of control where 0% means no effect; nearly all actives have a fitted effect of over 45% in size
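p53-null H1299 cells stably carrying temperature-sensitive p53-A138V and a BP100-luciferase reporter were pinned with compounds (4-point, 1:5 series) and held 24 hrs at 37 deg C. Luminescence was read 10 min after detection reagent.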
PINK1 expr mod: modulators of PINK1 expression | PINK1 immunofluorescence, high-content cytometry, 24 h | hit rate 0.2% among 410,000 | Potency, µM (titrated, usually from 76.6 µM), for inactives: top-dose activation (PINK1 increase), most hits filed as activators | AID 624263; active = well fitted activation curve with a large enough effect; inconclusive = small, poorly fitted or top-dose-only effect; cell line not stated here; also: potency is read from the fitted curve at half-maximal effect; % of control where 0% means no effect; nearly all actives have a fitted effect of over 65% in size
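Readout is PINK1 immunofluorescence, quantified alongside mitochondrial, cell and nuclear markers by laser-scanning microplate cytometry. Cells from a stable line were exposed to compound titrations (5 concentrations) for 24 hours, with CCCP controls.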
Mm-Cpn inhibitor: M. maripaludis TRiC chaperonin inhibition; hit rate 0.031% among 330,000; Potency, µM (highest dose often 76.9 µM), without a hit: at the top dose activity, negative = inhibition, hits mostly inhibitors; purified Mm-Cpn ATPase, ADP Transcreener TR-FRET; AID 504842; also: potency is read from the fitted curve at half-maximal effect; % is scaled to controls: 0 for no effect and ±100 for the full control effect; nearly all actives have a fitted effect of over 80% in size
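Eu-cryptate anti-ADP/ADP-d2 competition gives a ratio inversely related to ADP. Enzyme at 25 nM was pre-exposed to compound for 10 min, then given 10 uM ATP for 30 min, 37°C throughout.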
CCT modulator: cytosolic chaperonin activity modulation. hit rate 0.3% among 360,000. purified chaperonin ATPase assay, HTRF ADP detection, 30 min. activity change, % (test concentration not listed), hits read low; in the data active = activity change below about -30%; also: % is scaled to controls: 0 for no effect and ±100 for the full control effect
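ATPase activity: ADP formed was measured by HTRF Transcreener (665/615 nm ratio) after 30 min at 37 deg C with 10 uM ATP. Compounds screened at one 76 uM concentration against 40 or 20 nM TRiC in Tris pH 7.4/KCl/MgCl2/DTT buffer.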
S-ASM inh: inhibitors of human secretory acid sphingomyelinase; P17405; placental ASM, HMU-PC fluorogenic substrate, 60 min; Potency, µM (top dose mostly 57.5 µM), without a hit: top-dose activity change, negative = inhibition, most hits filed as inhibitors; hit rate 0.006% among 340,000; also: potency is read from the fitted curve at half-maximal effect
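Steps: dispense placental human ASM, pin compound, wait 10 min at room temperature, add HMU-PC0 substrate at 9 uM final, incubate 60 min at 37 °C, add stop solution raising pH to 10, read fluorescence.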
12-LOX inh: inhibitors of human 12S-lipoxygenase ALOX12; AID 1671190; Potency, µM (doses to about 108 µM), for inactives: at the highest dose activity change, negative = inhibition, hits mostly inhibitors; P18054; hit rate 1.1% among 580,000; purified 12hLO, xylenol orange hydroperoxide absorbance; also: potency is read from the fitted curve at half-maximal effect; % is scaled to controls: 0 for no effect and ±100 for the full control effect
Target sequence (P18054 whole entry, looked up): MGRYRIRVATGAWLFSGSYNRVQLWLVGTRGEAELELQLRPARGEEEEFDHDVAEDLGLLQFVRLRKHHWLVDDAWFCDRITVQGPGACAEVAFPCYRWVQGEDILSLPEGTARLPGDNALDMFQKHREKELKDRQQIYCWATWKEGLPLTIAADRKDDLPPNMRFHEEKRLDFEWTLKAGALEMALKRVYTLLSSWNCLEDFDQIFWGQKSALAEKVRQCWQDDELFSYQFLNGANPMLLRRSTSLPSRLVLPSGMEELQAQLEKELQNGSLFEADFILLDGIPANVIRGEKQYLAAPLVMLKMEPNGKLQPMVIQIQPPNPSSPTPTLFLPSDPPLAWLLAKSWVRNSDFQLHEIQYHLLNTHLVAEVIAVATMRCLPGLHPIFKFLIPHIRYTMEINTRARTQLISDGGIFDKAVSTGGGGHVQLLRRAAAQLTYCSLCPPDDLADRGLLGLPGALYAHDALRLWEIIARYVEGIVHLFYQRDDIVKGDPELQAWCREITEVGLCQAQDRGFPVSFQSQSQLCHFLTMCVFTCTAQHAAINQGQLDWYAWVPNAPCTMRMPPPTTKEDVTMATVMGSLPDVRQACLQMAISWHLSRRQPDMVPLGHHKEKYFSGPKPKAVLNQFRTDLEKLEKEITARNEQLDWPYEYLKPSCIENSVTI
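Hydroperoxide product was detected by ferrous iron/xylenol orange as the 573 to 405 nm absorbance ratio. Arachidonic acid at 40 uM (final) was turned over for 30 min at room temperature by 150 nM human 12hLO, pH 7.0 Hepes buffer, after 15 min compound preincubation.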
* marks the source's active call; other numbers are inactive results; ? = inconclusive; . = no result given; [ ] = remark or other dose. Unless noted, calls follow the shape of the dose curve; as a rule, active = well fitted curve in the direction sought with a large enough effect; inconclusive = small, poorly fitted or top-dose-only effect, or another doubt; inactive = no such curve, though single readings can be large; an effect the other way counts as inactive or inconclusive.

SMILES | p53 reactivation | PINK1 expr mod | Mm-Cpn inhibitor | CCT modulator | S-ASM inh | 12-LOX inh
Cc1cc2ccccc2n1CCNC(=O)c1ccccc1 | -8% | -1% | 40µM* | -1 | -8% | -8%
CC(C)c1cccc(C(C)C)c1NC(=O)/C=C/c1cccc(F)c1 | . | . | . | . | . | 31%
O=c1[nH]c(Nc2ccccc2)cc2cc(Br)ccc12 | . | 12% | . | -1 | 45% | 16µM*
CC(=O)NC(=S)Nc1sc2c(c1C#N)CCCCC2 | ? | 24% | 2% | -31* | -15% | -30%
O=C(Nc1cccc(C(F)(F)F)c1)c1c(-c2ccccc2)nc2n1CCS2(=O)=O | . | . | . | . | . | -10%
CC(C)c1ccc(S(=O)(=O)Nc2ccc(SC(F)F)cc2)cc1 | 7% | 27% | -1% | 0 | -10% | ?
CCOC(=O)c1ccc(Nc2cc(C)nc3ccccc23)cc1 | . | . | . | . | . | -7%
COc1ccc(OC)c(NC(=O)c2cnc(N3CCOCC3)c3ccccc23)c1 | . | . | . | . | . | 9%
O=C(Nc1c(C(=O)N2CCN(c3ccccc3F)CC2)oc2ccccc12)c1c(F)cccc1F | . | . | . | . | . | -18%
CCNC(=O)[C@@H]1CCCN1[C@@H](C(=O)NC)c1ccccc1F | . | . | . | . | . | -9%[176 µM]
O=C(NCc1ccco1)C12CC3CC(CC(C3)C1)C2 | -1% | 1% | 1% | 0 | 3% | -17%
Cc1ccc(S(=O)(=O)Nc2ccc(SC(F)F)cc2)c(C)c1 | 8% | 10% | 0% | 1 | -18% | 16µM*
O=C(CCC1N=C2c3ccccc3N=C(SCC(=O)NCC3CCCO3)N2C1=O)NCc1ccc(F)cc1 (centres undefined) | 3% | 1% | -1% | -46* | -2% | 15%
O=C(OCCCc1ccccc1)c1c2ccccc2cc2ccccc12 | . | . | . | . | . | -45%
CCCCNC(=S)NCc1ccc2c(c1)cc(C)n2C | 0% | -1% | -9% | 0 | -2% | 40µM*
c1cncc(CN2CCN(Cc3c[nH]c4ccccc34)CC2)c1 | . | . | . | . | . | 0.32µM*
O=C(Nc1nc(-c2ccc(S(=O)(=O)N3CCCCCC3)cc2)cs1)c1ccccc1 | -3% | 14% | 35µM* | 3 | -6% | 0%
Cc1occc1C(=O)N(C)CC1CCCN(CCc2ccc(Cl)cc2)C1 (centres undefined) | . | -1% | . | 1 | . | 45µM*
CCCN(CCC)c1nc2ccccc2nc1C(C#N)C(=O)OCCOC (centres undefined) | . | 3% | . | -2 | 72% | ?
Cc1nc2cc(N3CCCCC3)c(NC(=O)c3cccnc3)cc2c(=O)n1Cc1ccccc1 | -5% | 3% | -3% | -3 | -2% | -12%
COc1cc(C(=S)N2CCN(c3cccc(Cl)c3)CC2)ccc1O | -1% | 5% | -2% | -9 | -17% | 45µM*
COCCn1c(C)cc(C2=NNC(=Nc3ccc(Cl)cc3Cl)SC2)c1C | 1% | 18%[38.3 µM] | -2% | -3 | -2% | ?
CC1Sc2ccc(C(=O)NNC(=O)CSc3cccc4cccnc34)cc2NC1=O (centres undefined) | . | . | . | . | . | 7.9µM*
O=C(OCc1noc(-c2ccco2)n1)c1cc(Br)c[nH]1 | . | . | . | . | . | 25µM*
CCCCn1nc(C(=O)Nc2nc3ccc(OCC)cc3s2)c2ccccc2c1=O | . | . | . | . | . | 33%
SMILES | p53 reactivation | PINK1 expr mod | Mm-Cpn inhibitor | CCT modulator | S-ASM inh | 12-LOX inh
CCCc1nn(C)c2c(=O)[nH]c(-c3cc(S(=O)(=O)Nc4ccccc4)ccc3OCC)nc12 | . | . | . | . | . | 4%
Cc1cc2cc(CNC(=S)NCc3ccccc3)ccc2n1C | -2% | -1% | ? | -2 | -6% | 40µM*
O=C(Nc1c(NCc2ccccc2)c2ccccc2oc1=O)c1ccccc1Br | . | . | . | . | . | -5%
Cc1ccccc1OCCCSc1nc2ccccc2[nH]1 | ? | ? | ? | -2 | -5% | 13%
N#Cc1cccnc1N1CCN(C(C(=O)O)c2c[nH]c3ccc(Cl)cc23)CC1 (centres undefined) | . | . | . | . | . | 0%
O=C(/C=C/c1cccc(O)c1)c1ccc(F)cc1 | . | . | . | . | . | 45µM*
CCOc1cc(/C=C/C(=O)c2ccc(OC(F)F)cc2)cc(Cl)c1OC | . | . | . | . | . | -32%
COc1ccc(/C=C2\C(=O)ON=C2c2cccc([N+](=O)[O-])c2)cc1 | 4% | . | 2% | . | . | 32µM*
Cc1ccc(S(=O)(=O)NNC(=O)c2sccc2-n2cccc2)cc1 | 7% | 1% | 0% | 2 | -3% | 32µM*
Fc1ccc(-c2csc(Nc3ccccn3)n2)c(F)c1 | . | 5% | -10% | -1 | -3% | -59%
CCOc1ccc(CN2CCNC(=O)C2CC(=O)N(C)CC2CCOCC2)cc1 (centres undefined) | -8% | 0% | 0% | -3 | 8% | -18%
CCN1C(=O)NC(c2c(F)cccc2Cl)C(C(=O)N2CCOCC2)=C1C (centres undefined) | . | . | . | . | . | 1%
O=C(NC[C@H]1O[C@@H](CO)[C@@H](O)[C@H]1N1CCCC1)c1ccccc1 | . | . | . | . | . | 11%[176 µM]
c1cnc(-c2nn3c(COc4ccc5c(c4)OCO5)nnc3s2)cn1 | . | . | . | . | . | -17%
COC(=O)CC1=C(C(=O)OC)C(c2ccc(C(=O)OC)cc2)C(C#N)=C(N)O1 (centres undefined) | . | . | . | . | . | 1%
C[C@H](NC(=O)OC(C)(C)C)c1nnc(SCc2c(F)cccc2Cl)o1 | . | 0% | . | . | . | -18%
COCCn1c(C)cc(C2=NNC(=NC3CC3)SC2)c1C | -9% | 0% | 2% | -2 | 2% | -11%
C/C(=N\NC(=S)NC1CCCCC1)c1ccccc1 | 25µM* | 7% | 1% | 1 | -2% | 25µM*
O=C(O)Cc1nc(-c2cccnc2)sc1-c1ccc(Br)cc1 | 3% | 10% | -11% | -1 | 4% | 28µM*
COc1cccc(CN(CCC(=O)O)Cc2cccc(OC)c2)c1 | . | 0% | . | -1 | . | 18µM*
CC(=O)C1=C(O)C(=CC=Cc2ccccc2)OC1=O | . | 0% | . | 2 | . | 16µM*
CCCCCCOc1ccc(C(=O)CCN(C)C)cc1 | . | . | . | . | . | 32µM*
CC(=O)NNC(=S)Nc1ccccc1 | . | . | . | . | . | 71%
C=CCn1c(SCC(=O)c2ccc(O)c(O)c2)nnc1-c1cccc(C)c1 | 15% | 1% | 1% | 0 | -4% | 8.9µM*
C/C(=N\NC(=S)NC1CCCCC1)c1ccc(O)cc1 | 9% | 4% | -4% | -2 | -1% | ?
